PubChem BioAssay (Tox21)
Results filed as inconclusive are left out. A number with no mark means an inactive call. Calls come from the whole dose curve.

Test: qHTS assay to identify small molecule agonists of the NFkB signaling pathway - cell viability counter screen (AID 1159515); note: nearly all actives have a fitted effect of over 55% in size
Conditions: NFkB-bla ME-180 viability, CellTiter-Glo luminescence, 5 h; series mostly up to 61 µM; activity, negative = cytotoxic: at the top concentration
Excerpt: National Center for Advancing Translational Sciences [NCATS]
NIH Chemical Genomics Center [NCGC]
U.S. Environmental Protection Agency [EPA]
National Institutes of Environmental Health Sciences [NIEHS]
National Toxicology Program [NTP]
U.S. Food and Drug Administration [FDA]
Transcription factors and their stimulated target gene expression play pivotal roles across many cellular processes including responses to environmental stimuli. Proper regulation of associated pathways is critical to maintain cell health and function. Constitutive activation of transcription factor pathways has been implicated in tumors as it may block cellular functions such as apoptosis and lead to invasion and metastasis. One important transcription factor that stimulates gene expression in response to cytokines, UV radiation, and other stimuli is nuclear factor-kappa B (NFkB). To measure activation of the NFkB pathway, the CellSensor NFkB-bla ME-180 cell line (Life Technologies, Carlsbad, CA) that stably expresses beta-lactamase reporter gene under the regulation of a NF-kB response element was used. This assay allows measurement of the NFkB pathway activity induced by compounds in a ME-180 cell line. This system quantitates NF-kB activity using a FRET-based assay system where beta-lactamase expression disrupts FRET, allowing for fluorescent measurement of activity. This cell line has been used to screen the Tox21 10K compound library and to identify compounds that induce the NFkB pathway activity. The cytotoxicity of the Tox21 compound library against the NFkB-bla ME-180 cell line was tested in parallel by measuring cell viability using the CellTiter-Glo assay in the same wells.
Tox21 Assay Protocol Summary:
NFkB-bla ME-180 cells were dispensed at 2,000 cells/6 uL of assay medium per well into black wall/clear-bottom 1536-well plates using a Multidrop Combi (ThermoFisher Scientific, Waltham, MA) dispenser. After the assay plates were incubated at 37 C and 5% CO2 for an overnight, 23 nL of compounds dissolved in DMSO, positive controls or DMSO only was transferred to the assay plate by a Pintool station (Kalypsys, San Diego, CA). The assay plates were incubated at 37 C and 5% CO2 for 5 hr. One uL of LiveBLAzer B/G FRET substrate (Life Technologies) was added using a Flying Reagent Dispenser (Aurora Discovery, San Diego, CA) and the plates were incubated at room temperature for 1.5 hr. Fluorescence intensity (405 nm excitation, 460 nm and 530 nm emissions) was measured using an Envision plate reader (PerkinElmer, Shelton, CT). For cytotoxicity, 3 ul/well of CellTiter-Glo reagent was added into the assay plates using an FRD. After 30 min incubation at room temperature, the luminescence intensity was measured using a ViewLux plate reader (PerkinElmer).
% is set by controls: 0 for no effect and ±100 for the full control effect.

Compound | activity, negative = cytotoxic
CCOC(=O)[C@H](CCc1ccccc1)N[C@H]1CCc2ccccc2N(CC(=O)O)C1=O | -7.76%
CC(=O)N(CC(=O)N(C)C)c1ccccc1 | -9.21%
CCCCCCCCCCCCCCCCCBr | 3.75% [at 28.5 µM]
CC(Cc1cccc(C(F)(F)F)c1)NCCOC(=O)c1ccccc1 (stereo not given) | -9.29%
Oc1ccc(Cc2ccccc2)cc1 | -7.66%
CCCCCCCCCCCCC(=O)O | 7.89% [at 78.8 µM]
CCC(C)N(C)C(=O)c1cc2ccccc2c(-c2ccccc2Cl)n1 (stereo not given) | -9.01%
CCN(CC)C(C)=O | -12.1% [at 78.8 µM]
O=C(CC(=O)c1ccccc1)c1ccccc1 | -12.6% [at 78.8 µM]
Cc1occc1S | 0.1%
CC1=CC(=O)/C(=C(/C)O)C(=O)O1 | 1.21%
O=S1(=O)N=C(O)c2ccccc21 | -6.76%
O=C1CCCCCO1 | -2.43% [at 78.8 µM]
CC1=CCC(C(C)C)C=C1 (stereo not given) | -8.86%
O=C(O)c1cn(C2CC2)c2cc(Cl)c(F)cc2c1=O | 8.65%
O=C(/C=C/c1ccc(O)c(O)c1)O[C@@H]1C[C@](O)(C(=O)O)C[C@@H](O)[C@H]1O | -1.41% [at 78.8 µM]
Cc1ccc(C(N)=O)cc1N | 4.19%
CC(=O)Nc1ccc(/C=N/NC(N)=S)cc1 | -0.623%
CCOC(=O)CC(=O)c1cc(F)c(Cl)nc1Cl | -6.85% [at 78.8 µM]
CCCCOCCOCCOCCOCCO | 2.55%

Compound | activity, negative = cytotoxic
CC(C)CCCCCCOC(=O)c1ccc(C(=O)OCCCCCCC(C)C)c(C(=O)OCCCCCCC(C)C)c1 | -6.73%
C=CCCCCCC | -18.2%
CC/C(=C\C(=N/O)C(N)=O)C(C)[N+](=O)[O-] (stereo not given) | 7.8%
Cc1ccc2c(ccc3ccccc32)c1 | 6.94% [at 78.8 µM]
CCc1nn(C2CCCCC2)c2cc(C3(C#N)CCC(C(=O)O)CC3)ccc12 (stereo not given) | -0.628%
CCCCCOC(=O)COc1cc(N2C(=O)C3=C(CCCC3)C2=O)c(F)cc1Cl | -3.45%
COCCCCCCCCOCCC[Si](C)(O[Si](C)(C)C)O[Si](C)(C)C | 11.3%
Cc1ccc(C)o1 | -15.4% [at 78.8 µM]
O=[N+]([O-])c1cccc(Cl)c1Cl | 16.1%
COc1ccc2[nH]c(S(=O)Cc3ncc(C)c(OC)c3C)nc2n1 (stereo not given) | 2.56%
O=C(Cl)c1ccc([N+](=O)[O-])cc1 | 0.853%
CCCCCc1ccc(N)cc1 | -13.2%
O=C(c1ccc(O)cc1)c1ccc(O)cc1 | 18.2%
Nc1ccc(C(=O)N2CC3CC(CN(Cc4ccccc4)C3)C2)cc1 | 3.97%
Nc1nc(N)c(-c2ccccc2)s1 | -0.93%
CC1CCc2cc(F)cc3c(=O)c(C(=O)O)cn1c23 (stereo not given) | 18%
NC1CCN(c2nc3c(cc2F)c(=O)c(C(=O)O)cn3-c2ccc(F)cc2F)C1 (stereo not given) | 5.44%
C=C(C)C(=O)OCCN(C)C | -7.57% [at 78.8 µM]
O=C(c1ccccc1)c1ccc2n1CCC2C(=O)O (stereo not given) | 3.82%
CCOC(=S)SSC(=S)OCC | -0.662%
